# Test results as given in PubChem BioAssay AID602396 (The Scripps Research Institute Molecular Screening Center, 2012).
# The campaign covered roughly 360,000 compounds. About 460 (0.13%) were called active.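 Rule for the calls: active = inhibition above the mean inhibition of all tested compounds plus 3 SD (cut at about 73% in these data); inactive = the rest.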 The full list was thinned out, with actives kept by preference.
# Molecular target: Nuclear receptor subfamily 5 group A member 2 (Homo sapiens) (UniProt O00482)
# Sequence (O00482 whole entry, looked up): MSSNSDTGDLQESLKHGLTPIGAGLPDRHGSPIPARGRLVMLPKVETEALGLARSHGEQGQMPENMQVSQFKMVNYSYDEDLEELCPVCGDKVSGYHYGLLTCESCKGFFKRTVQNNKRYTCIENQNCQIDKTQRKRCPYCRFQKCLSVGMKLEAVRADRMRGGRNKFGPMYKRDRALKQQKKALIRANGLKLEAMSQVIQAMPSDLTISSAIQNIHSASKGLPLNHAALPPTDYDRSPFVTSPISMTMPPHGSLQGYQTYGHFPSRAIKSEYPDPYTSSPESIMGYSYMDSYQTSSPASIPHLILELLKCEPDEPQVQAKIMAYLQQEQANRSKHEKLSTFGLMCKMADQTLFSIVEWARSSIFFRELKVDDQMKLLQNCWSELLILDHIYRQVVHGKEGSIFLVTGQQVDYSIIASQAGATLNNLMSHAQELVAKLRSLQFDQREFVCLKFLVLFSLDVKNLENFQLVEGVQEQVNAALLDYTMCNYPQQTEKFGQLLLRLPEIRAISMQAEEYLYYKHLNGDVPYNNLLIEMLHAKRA
# Experiment: reduction of NR5A2-driven StAR reporter activity – cell-based, luminescence, HEK293T, StAR-luciferase reporter, primary screen (AID 602396);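 note: 0% = DMSO wells and 100% = reporter-only cells lacking LRH-1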
# Details: LRH-1 transfected, 24 h, at 3.6 µM, stronger effect = higher value
row,SMILES,inhibition
1,COC(=O)C1=C(c2ccc(F)cc2F)C[C@@H]2CC[C@H]1N2C(=O)NC1CC1,20.8% (inactive)
2,CN(C)C(=O)Oc1ccc(NC(=O)N2CCOCC2)cc1,10.7% (inactive)
3,Cc1ccc(-c2nc3ccccc3c(=O)n2-c2ccc(Br)cn2)cc1,-1.48% (inactive)
4,COc1ccc(NC(=O)N2Cc3ccccc3-n3nncc3C2)cc1,-12.7% (inactive)
5,CCOC(=O)C(O)(c1ccc(NC(=O)c2ccco2)c(OC)c1)C(F)(F)F (stereo not given),15% (inactive)
6,CN(C)CC1CCCCC1=O (stereo not given),15.8% (inactive)
7,CC(=O)N1CN2CN(C(C)=O)CC(C(=O)c3ccc(Br)cc3)(C2)C1,-11.4% (inactive)
8,CCC(C)n1c(O)c(/C=N/Nc2nc3c(c(=O)n(C)c(=O)n3C)n2C)c(=O)[nH]c1=S (stereo not given),-7.02% (inactive)
9,CC1CCCN1CCC(C(N)=O)(c1ccccc1)c1ccccc1 (stereo not given),-19.5% (inactive)
10,COc1ccc(-c2nn(CCC#N)cc2C(=O)Nc2ccc(C(C)=O)cc2)cc1,17.1% (inactive)
11,COc1ccccc1N=C1SCCCN1C,11.8% (inactive)
12,COC(=O)C1=C(c2ccccc2)C[C@@H]2CC[C@H]1N2C(=O)N1CCCCC1,8.33% (inactive)
13,CCC(C)(O)C(=O)OC1C(=O)OC2CC3C(C)=CC(=O)C(O)C3(C)C3C4(O)OCC23C1C(C)C4O (stereo not given),98.4% (active)
14,CCOc1ccc(-c2cc(C)[n+](CCN(CC)CC)c(-c3ccc(OCC)cc3)c2)cc1,86.7% (active)
15,Cc1cc(OCc2cc(C(=O)O)oc2C)c2c3c(c(=O)oc2c1)CCCC3,15.5% (inactive)
16,CCNc1nc2[nH]c(=O)c3c(c2s1)OC(N)=C(C#N)C3c1cccs1 (stereo not given),-2.41% (inactive)
17,CC(C)n1c(=O)c(C=Nc2ccc(Br)cc2)c(O)n(Cc2ccco2)c1=O,5.59% (inactive)
18,NCC(O)c1ccc(O)cc1 (stereo not given),-5.8% (inactive)

row,SMILES,inhibition
1,NCCc1ccc(S(=O)(=O)F)cc1,12.1% (inactive)
2,CCOC(=O)CNC(=O)N1Cc2cc(N3CCCCC3)ccc2-n2nncc2C1,6.84% (inactive)
3,CC(=O)OC1C2(CC3N4C(=O)C5(CO)SSC4(CC31O)C(=O)N5C)OC(C)C(C)(C)C2=O (stereo not given),97.6% (active)
4,C[C@]12CC[C@H](O)C[C@H]1CC[C@@H]1C2CC[C@]2(C)[C@@H](C3=CC(=O)OC3)[C@@H](O)C[C@]12O (stereo not given in full),88.6% (active)
5,COC1C(O)C(C)OC(OC2CCC3(C=O)C(CCC4C3CCC3(C)C(C5=CC(=O)OC5)CCC43O)C2)C1O (stereo not given),104% (active)
6,CCN(N=Nc1nonc1OC)c1nonc1OC,3.32% (inactive)
7,O=C1C2(Cl)C3(Cl)C4(Cl)C(Cl)(Cl)C5(Cl)C3(Cl)C1(Cl)C5(Cl)C24Cl (stereo not given),0.27% (inactive)
8,COc1ccc(C(=O)CC2C(=O)N(C)C(=O)N(C)C2=O)cc1,-5.13% (inactive)
9,CN(C)c1ccc(/C=C2\CC3C4CC=C5CC(O)CCC5(C)C4CCC3(C)C2=O)cc1 (stereo not given),10.7% (inactive)
10,CCCCCCCCCCCCn1ccc(=N)cc1,84.1% (active)
11,O=[N+]([O-])c1ccc(C2C3C(c4ccccc4)=NC4(CCCCC4)N32)cc1 (stereo not given),22.7% (inactive)
12,COCCNC(=O)CN1C2CCC1CC(O)(c1cccnc1)C2 (stereo not given),17.3% (inactive)
13,CC1=CC(=Cc2sc3ccccc3[n+]2C)C=C(C)O1,80.7% (active)
14,Cc1ccc2c(c1)C1CN(C)CCC1N2C(=O)Cn1nnc(-c2ccccc2F)n1 (stereo not given),-20.9% (inactive)
15,CN(C)C(=O)NC(O)C(Cl)(Cl)Cl (stereo not given),-10.3% (inactive)
16,CCOP(=S)(OCC)SCOC(=O)NCC(=O)OC,-13.1% (inactive)
17,Clc1cccc(Cl)c1Cl,2.81% (inactive)
